From PubChem BioAssay
Compounds with a hit are over-represented: about 17% of the library has one in this group of screens.
TGFb inhibitor: qHTS for Inhibitors of TGF-b | HepG2 CAGA-GFP TGF-b/SMAD3 reporter, GFP fluorescence, 18 h; TGF-beta stimulated, 500 pg/mL final | Potency, µM (doses to about 46.1 µM), most hits filed as inhibitors | 1.2% of 410,000 active | AID 588855, 2011; note: nearly all actives have a fitted effect of over 65% in size
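Per well, imaged GFP fluorescence of HEPG2 CAGA-GFP cells gives the signal; cells get compound, then TGF-beta (500 pg/mL final), 18 h at 37 degrees C; %Activity versus -TGF-beta and +DMSO controls.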
DT40 TDP1 no CPT: qHTS for Inhibitors of human tyrosyl-DNA phosphodiesterase 1 (TDP1): qHTS in cells in absence of CPT; DT40 Tdp1-/- hTDP1 cells, no CPT, ATP luminescence, 48 h; Potency, µM (titrated, usually from 46.2 µM), hits mostly inhibitors; 15% of 420,000 active; AID 686978, 2013; note: nearly all actives have a fitted effect of over 55% in size
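DT40 Tdp1-/-;hTDP1 cells, no CPT (DMSO vehicle only), 400 cells/well; compounds pin-transferred; ≥48 hr, 37 °C; CellTiter-Glo 30 min RT dark, luminescence read.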
ATXN viability: Viability Counterscreen for Primary qHTS for Inhibitors of ATXN expression | Potency, µM (series often up to 56.7 µM), actives largely listed as cytotoxic | S2 cells (HEK-293 line with an ATXN2-luciferase reporter) viability, CellTiter-Fluor protease fluorescence, 24 h | AID 651635, 2014 | 0.49% of 400,000 active; note: nearly all actives have a fitted effect of over 40% in size
DT40 TDP1 CPT: qHTS for Inhibitors of human tyrosyl-DNA phosphodiesterase 1 (TDP1): qHTS in cells in presence of CPT. chicken DT40 Tdp1-/-;hTDP1 cells + 20 nM CPT, ATP luminescence, 48 h. Potency, µM (highest dose often 46.2 µM), most hits filed as inhibitors. 12% of 420,000 active. AID 686979, 2013; note: nearly all actives have a fitted effect of over 55% in size
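Chicken DT40 Tdp1-/- cells stably complemented with human TDP1 were seeded at 400 cells/well in medium containing 20 nM camptothecin, exposed to pin-transferred compounds, and grown at 37 °C for at least 48 hr. Viability was read as ATP luminescence.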
HepG2 viability: qHTS for Inhibitors of TGF-b: Cytotox Counterscreen; HepG2 CAGA-GFP viability, ATP luminescence, 18 h; Potency, µM (highest dose often 46.1 µM), actives largely listed as cytotoxic; 0.76% of 410,000 active
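CellTiter-Glo luminescence gave cytotoxicity after 18 hours at 37 degrees C. The cells were HepG2 CAGA-GFP in 1% FBS DMEM, stimulated with 500 pg/mL TGF-beta after compound addition. %Activity was normalised to no-cell wells (complete cell-killing) and DMSO (no toxicity), and curves were fitted and classified.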
ATXN2 expr inh: Primary qHTS for Inhibitors of ATXN expression | Potency, µM (doses to about 57 µM), usual class: inhibitors | 0.72% of 360,000 active | HEK-293 ATXN2-luciferase reporter, luminescence, 24 h | AID 1745845, 2022; note: nearly all actives have a fitted effect of over 55% in size
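ATXN2-luciferase reporter cells (luciferase flanked by upstream and downstream ATXN2 gene portions) were treated 24 h at 37 °C with compounds at up to 57 uM. SteadyGlo luminescence gave expression; GF-AFC fluorescence gave viability.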
Each line names hits and unclear results; the compound was inactive in the other large screens. Calls come from the whole dose curve; as a rule, active = well fitted curve in the direction sought with a large enough effect; inconclusive = small, poorly fitted or top-dose-only effect, or another doubt; inactive = no such curve, though single readings can be large; an effect the other way counts as inactive or inconclusive.

Cc1ccc(/C=C2/Sc3ccc(C(=O)NCCN4CCOCC4)cc3NC2=O)cc1	DT40 TDP1 no CPT inconclusive (no result: ATXN2 expr inh)
CCNC(=S)N1CCc2cc(OC)c(OC)cc2C1COc1ccc(F)cc1 (stereo unspecified)	none
CCOC(=O)c1ccc(-c2ccc(/C=C(\C#N)C(=O)NCC3CCCO3)o2)cc1 (stereo unspecified)	DT40 TDP1 no CPT 23µM, DT40 TDP1 CPT 21µM (no result: ATXN viability)
Cc1cc(C(=O)COC(=O)c2ccc(O)cc2O)c(C)n1-c1ccccc1	TGFb inhibitor inconclusive, DT40 TDP1 no CPT 21µM, ATXN viability inconclusive, DT40 TDP1 CPT 21µM
C/C(CC(=O)Nc1cccc(C(F)(F)F)c1)=N\NC(=O)C1CCCCC1	TGFb inhibitor inconclusive, DT40 TDP1 CPT inconclusive (no result: ATXN2 expr inh)
OCCn1c(-c2ccc(F)cc2)csc1=Nc1ccccc1	DT40 TDP1 no CPT 21µM, DT40 TDP1 CPT inconclusive
O=C(CN1CCN(S(=O)(=O)c2ccc(Cl)cc2)CC1)N1CCCC1	none
O=C(c1ccc2c(c1)OCO2)[C@@H]1[C@@H]2C(=O)N(C3CCCCC3)C(=O)[C@@H]2C2c3ccccc3C=CN21 (stereo partly specified)	DT40 TDP1 no CPT 16µM, DT40 TDP1 CPT inconclusive
CCOC(=O)C(NC(=O)NCc1ccccc1OC)(OCC)C(F)(F)F (stereo unspecified)	none
COc1ccc(OCC(O)CN2C(=O)c3ccccc3C2=O)cc1 (stereo unspecified)	none
CC1=C(C(=O)OC2CCCC(C)C2)C(c2ccccc2)NC(=O)N1 (stereo unspecified)	ATXN viability inconclusive (no result: ATXN2 expr inh)
c1nc(N2CCN(Cc3ccc4c(c3)OCO4)CC2)c2[nH]cnc2n1	DT40 TDP1 no CPT inconclusive, DT40 TDP1 CPT inconclusive
CC1CCCCC1N1CN=C(Nc2nc3ccccc3s2)NC1 (stereo unspecified)	DT40 TDP1 no CPT inconclusive, DT40 TDP1 CPT 21µM
Cc1ccc(C)c2c1c1ccccc1n2C	none
COc1ccc(-n2c(C)cc(C(=O)COc3ccc(C)nc3[N+](=O)[O-])c2C)cc1	TGFb inhibitor inconclusive, DT40 TDP1 no CPT 3.7µM, ATXN viability inconclusive, DT40 TDP1 CPT 5.2µM
Cc1ccccc1C(=O)NC1(C(F)(F)F)C(=O)Nc2c1c(=O)[nH]c(=O)n2CCc1ccccc1 (stereo unspecified)	none
N#Cc1ccc(Nc2nc(NCc3ccccc3)nc3ccsc23)cc1	DT40 TDP1 no CPT 1.8µM, ATXN viability inconclusive, DT40 TDP1 CPT 6.5µM
Cc1cccc(OCCCOc2cccc3cccnc23)c1C	TGFb inhibitor inconclusive, DT40 TDP1 no CPT 18µM, DT40 TDP1 CPT inconclusive
Nc1c(C(=O)NCC2CCCO2)c2nc3ccccc3nc2n1/N=C/c1ccncc1 (stereo unspecified)	DT40 TDP1 no CPT 1.6µM, DT40 TDP1 CPT 8.2µM
CCOC(=O)c1cc(=O)c2c(OCC(COc3cccc4oc(C(=O)OCC)cc(=O)c34)OC(=O)[C@@H](N)CCCCN)cccc2o1	none (no result: TGFb inhibitor, DT40 TDP1 no CPT, DT40 TDP1 CPT, HepG2 viability)
C=CC[C@@H](CC(=O)N(CCO)Cc1ccccc1)C(=O)N[C@H](COC(=O)[C@H](CC=C)CC(=O)OC(C)(C)C)Cc1c[nH]c2ccccc12	TGFb inhibitor inconclusive, DT40 TDP1 no CPT 16µM, ATXN viability 22µM, DT40 TDP1 CPT 23µM, ATXN2 expr inh inconclusive
COc1ccccc1C(=O)N/C(=C\c1cn(C)c2ccccc12)C(=O)NCCN1CCOCC1	none (no result: ATXN2 expr inh)
CCc1cccc(NC(=O)CN(c2ccc(C)cc2)S(=O)(=O)c2cccs2)c1	DT40 TDP1 no CPT 16µM, ATXN viability inconclusive, DT40 TDP1 CPT inconclusive
